This note sets out measurements from PubChem BioAssay.

SMILES strings stand for the structures. Active and inactive are the calls of the source.

For the experiment, the system named is XIP peptide (Xip251-270) binding. Kind of experiment: small-molecule binders of XIP peptide, primary screen, biochemical, small-molecule microarray, fluorescence 635/667 nm, 0.1 µg/mL protein (AID 1182). The following applies: fluorescent protein binding, 635 nm, higher = more signal, called active from +8 up or from −8 down.
As to `NCCCCCNC(=O)[C@@H]1C[C@@H]2C(=O)N[C@@H](Cc3ccccc3)C(=O)N2[C@@H]1c1ccc(O)cc1`, the composite z-score was 0.632 (inactive). Regarding `CN(C)CCCCCCNC(=O)[C@@H]1C[C@@H]2C(=O)N[C@@H](Cc3ccccc3)C(=O)N2[C@@H]1c1ccc(O)cc1`, the composite z-score was 0.594 (inactive). As for `C=CC[C@]1(C(=O)NCc2ccccc2)N=C(c2ccc(OCCCO)cc2)O[C@H]1c1ccccc1N=[N+]=[N-]`, the figure is 0.525 (inactive). Then `CC(C)N1C(=O)[C@@]2(Cc3ccccc31)c1ccccc1C(=O)N(Cc1ccccc1Cl)[C@H]2c1ccc(CO)cc1`, with -0.26 (inactive); and `C=CCNC(=O)[C@@H]1[C@H]2C(=O)O[C@H](c3ccccc3)[C@H](c3ccccc3)N2[C@H](c2ccccc2OCCO)[C@@]12C(=O)N(C(=O)OCCOC)c1ccccc12`, with 3.44 (inactive); and `C=C(COC)/C(=C/C[C@H](OC(C)=O)c1ccc(CO)o1)c1cc(C(=O)OC)ccc1OC`, with 0.443 (inactive). As for `O=C1NC(=O)C2C1C=CC(C(O)c1cc(C(F)(F)F)cc(C(F)(F)F)c1)N2Nc1ccccn1` (stereo not given), the figure is 0.604 (inactive); as for `OCCCC1=CC(c2cccs2)N(Cc2cc3c(cc2Br)OCO3)CC1` (stereo not given), 0.412 (inactive); as for `C[C@H]1NC(=O)[C@@]23C(=O)N[C@@H](Cc4ccccc4)C2[C@H](C)[C@@]2(C)O[C@H]2C3/C=C/C/C=C\CNC(=O)[C@@H]2CCCN2C1=O` (stereo not given in full), 0.091 (inactive). Consider `COC(=O)[C@@]1(Cc2ccc(OC)cc2)[C@H]2c3cc(C(=O)N(C)C)n(Cc4ccc(S(C)(=O)=O)cc4)c3C[C@H]2CN1C(=O)c1ccccc1`, for which the composite z-score is 1.64 (inactive).

Consider `O=C1c2ccccc2[C@](Cc2ccccc2I)(C(=O)NCC(F)(F)F)[C@H](c2ccc(CO)cc2)N1Cc1ccccc1Cl`, for which the composite z-score was 0.149 (inactive).

Regarding `C=CC[C@]1(C(=O)NCCCOC)N=C(c2ccc(OCCCO)cc2)O[C@H]1c1ccccc1CN=[N+]=[N-]`, the composite z-score is 0.967 (inactive). Then `COc1cc(C(O)C2C=CC3C(=O)NC(=O)C3N2Nc2ccccn2)cc(OC)c1OC` (stereo not given), with -0.0962 (inactive). Then `[N-]=[N+]=NCc1ccccc1C[C@]1(C(=O)N2CCCCC2)N=C(c2ccc(OCCCO)cc2)O[C@H]1c1ccccc1N=[N+]=[N-]`, with 0.113 (inactive); and `COC(=O)C(CC#Cc1ccc2c(c1)[C@]1(C(=O)N2)[C@H](c2ccc(OCCO)cc2)N2[C@H](c3ccccc3)[C@H](c3ccccc3)OC(=O)[C@H]2[C@@H]1C(=O)N1CCc2cc(OC)c(OC)cc2C1)C(=O)OC`, with 0.0734 (inactive); and `C=CCOC(=O)[C@H]1[C@@H]2C(=O)O[C@@H](c3ccccc3)[C@@H](c3ccccc3)N2[C@@H](c2ccc(OCCOC(=O)[C@@H]3C[C@@H]4C(=O)N[C@@H](CCCCNC(C)=O)C(=O)N4[C@@H]3c3ccc(O)cc3)cc2)[C@]12C(=O)Nc1ccccc12`, with 2.75 (inactive). Consider `O=C1C[C@@](C(=O)NC2CC2)(c2ccc([N+](=O)[O-])cc2)[C@@H](c2ccc(CO)cc2I)N1C1CCCCC1`, for which the composite z-score was 0.0057 (inactive).

For the compound `O=C(NCCO)C1=C[C@H](Oc2ccccc2I)[C@@H](O)[C@H](N(Cc2ccco2)C(=O)Cc2ccccc2)C1`, the composite z-score was 0.143 (inactive). As for `C=CCN1C(=O)[C@]2(O[C@H](CCn3cc([C@H](O)c4ccccc4)nn3)[C@@H]([Si](C)(C)c3ccc(OC)cc3)[C@@H]2C)c2cc(N3CCC3=O)ccc21`, the figure is 0.393 (inactive). Then `CC(C)NC(=O)[C@@H]1c2ccccc2C(=O)N(C2Cc3ccccc3C2)[C@H]1c1ccc(CO)cc1`, with 0.536 (inactive); and `NC(=O)N1C(=O)C2C(C1=O)C1C=C(c3ccc(CO)cc3)C2C(c2cccs2)N1Cc1cccc(OC(F)(F)F)c1` (stereo not given), with 0.0478 (inactive); and `CC(C)NC(=O)[C@@]1(C)c2ccccc2C(=O)N(Cc2cc(C(F)(F)F)cc(C(F)(F)F)c2)[C@H]1c1ccc(CO)cc1`, with 0.281 (inactive). As for `COC(=O)[C@@]1(Cc2ccc(OC)cc2)[C@H]2c3cc(C(=O)N(C)C)n(C)c3C[C@H]2CN1C(=O)c1ccccc1`, the figure is -0.0515 (inactive); as for `CN1C(=O)C2C=CC(C(O)C#Cc3ccccc3)N(N3CCCCC3)C2C1=O` (stereo not given), 1.34 (inactive).

Take `COC(=O)C(CC#Cc1ccc2c(c1)[C@]1(C(=O)N2)[C@H](C(=O)Nc2nc3ccccc3s2)[C@H]2C(=O)O[C@H](c3ccccc3)[C@H](c3ccccc3)N2[C@@H]1c1ccccc1OCCO)C(=O)OC`: the composite z-score was 1.5 (inactive). As for `COCCOC(=O)N1C(=O)[C@@]2(c3cc(C#CC4(O)CCCCCC4)ccc31)[C@H](c1ccc(OCCO)cc1)N1[C@H](c3ccccc3)[C@H](c3ccccc3)OC(=O)[C@H]1[C@@H]2C(=O)N1CCN(c2ncccn2)CC1`, the figure is 0.647 (inactive); as for `C=C(C)[C@@H]1CC=C(C(O)C2C=CC3C(=O)N(c4ccccc4)C(=O)C3N2Nc2ccccc2)CC1` (stereo not given in full), 0.0668 (inactive). As for `COC(=O)[C@@]1(Cc2ccc(OC)cc2)[C@H]2c3cc(C(=O)N(C)C)n(Cc4ccccn4)c3C[C@H]2CN1C(=O)c1ccccc1`, the figure is 0.544 (inactive); as for `NC(=O)NCC#Cc1ccc2c(c1)[C@]1(C(=O)N2)[C@H](c2ccccc2OCCO)N2[C@H](c3ccccc3)[C@H](c3ccccc3)OC(=O)[C@H]2[C@@H]1C(=O)Nc1nc2ccccc2s1`, 0.213 (inactive). In the case of `COC(=O)[C@@]1(Cc2ccc(OC)cc2)[C@H]2c3cc(C(=O)N(C)C)n(CCc4ccccn4)c3C[C@H]2CN1C(=O)c1ccccc1`, the composite z-score is -0.312 (inactive). For `[N-]=[N+]=NCc1ccccc1[C@@H]1OC(c2ccc(OCCCO)cc2)=N[C@]1(Cc1ccccc1)C(N)=O`, the composite z-score is 0.906 (inactive). Then `CC#CC(=O)Oc1ccccc1C=CC(=O)OCC`, with 0.0524 (inactive). Then `CCCC[C@@H]1C[C@H]1[C@@H](NC(=O)c1ccco1)c1ccc(-c2ccccc2)cc1`, with -0.781 (inactive); and `CC(C)CNC(=O)[C@@]1(Cc2ccccc2I)c2ccccc2C(=O)N(C2CCCCC2)[C@H]1c1ccc(CO)cc1`, with 2.15 (inactive). As for `COc1cc2c(cc1O)C(C1CC1)N(Cc1sc3ccccc3c1Cl)CC2` (stereo not given), the figure is 0.275 (inactive).
